In test [1] the target is human Retinoid X Receptor beta (RXRb), RXRB (gene 6257) (UniProt P28702). Kind of test: ATG_RXRb_TRANS: Attagene TRANS-FACTORIAL HepG2 Assay for human Retinoid X Receptor beta (RXRb) (AID 2283013; active = hit-call score of the fitted dose curve at least 0.9, where 1 is the maximum). The method, boiled down: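 Chimeric receptor-Gal4 activity was assessed in transiently transfected human HepG2 cells after 24 h exposure. Transcripts from GAL4-UAS reporters were quantified by fluorescent RT-PCR and capillary electrophoresis, with DMSO as negative control and baseline.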

Read-out in test [2]: E-selectin (Homo sapiens) (UniProt P16581)
Kind of test: BSK_3C_Eselectin: BioMAP Diversity Plus: 3C Assay for Eselectin Biomarker Activity (AID 2283015).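 Also: cell surface E-selectin protein quantified by ELISA 24 h after dosing.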 As to conditions: primary human endothelial cells (HUVEC); actives raise or lower the signal. The method, boiled down: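 Primary human umbilical vein endothelial cells (3C system) were dosed with chemical and cell-surface E-selectin measured by ELISA 24 h later. Bidirectional curve fitting used DMSO as negative control and baseline.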

Read-out in test [3]: Interleukin-1 alpha (IL1a), IL1A (gene 3552)
The experiment in a line: BSK_BE3C_IL1a: BioMAP Diversity Plus: BE3C Assay for Interleukin-1 alpha (IL1a) Biomarker Activity (AID 2283016). Particulars: primary human bronchial epithelial cells; actives raise or lower the signal. The method, boiled down: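 Signal from IL-1a ELISA, taken 24 h after chemical dosing of human bronchial epithelial cells, is compared with DMSO as baseline using bidirectional curve fitting.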

Read-out in test [4]: Monocyte Chemoattractant Protein-1 (MCP1), CCL2 (gene 6347)
The experiment in a line: BSK_3C_MCP1: BioMAP Diversity Plus: 3C Assay for Monocyte Chemoattractant Protein-1 (MCP1) Biomarker Activity (AID 2283017). As to conditions: primary human endothelial cells (HUVEC); actives raise or lower the signal. The method, boiled down:
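Primary human umbilical vein endothelial cells (3C system) were exposed to test chemical for 24 h, after which MCP-1 was quantified by ELISA. Activity was fitted bidirectionally against DMSO as negative control and baseline.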

Read-out in test [5]: Monocyte Chemoattractant Protein-1 (MCP1), CCL2 (gene 6347)
The experiment in a line: BSK_4H_MCP1: BioMAP Diversity Plus: 4H Assay for Monocyte Chemoattractant Protein-1 (MCP1) Biomarker Activity (AID 2283018). Particulars: primary human endothelial cells (HUVEC); actives raise or lower the signal. The method, boiled down:
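Endothelial cells from umbilical vein were treated with test chemical, then after 24 h MCP-1 levels were quantified by ELISA; endpoint values came from bidirectional fitting with DMSO as baseline of activity.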

Read-out in test [6]: Human Leukocyte Antigen - DR isotype (HLADR), HLA-DRA (gene 3122)
Kind of test: BSK_3C_HLADR: BioMAP Diversity Plus: 3C Assay for Human Leukocyte Antigen - DR isotype (HLADR) Biomarker Activity (AID 2283019).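 As to outcome: ELISA of cell-surface HLA-DR on HUVEC 24 h after dosing.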 Particulars: primary human endothelial cells (HUVEC); actives raise or lower the signal. The method, boiled down:
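Primary human umbilical vein endothelial cells (3C system) were dosed with compound and cell-surface HLA-DR was quantified by ELISA at 24 h. Activity was fitted bidirectionally against DMSO as negative control and baseline.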

Read-out in test [7]: Monokine induced gamma interferon (MIG), CXCL9 (gene 4283)
The experiment in a line: BSK_3C_MIG: BioMAP Diversity Plus: 3C Assay for Monokine induced gamma interferon (MIG) Biomarker Activity (AID 2283021). Particulars: primary human endothelial cells (HUVEC); actives raise or lower the signal. The method, boiled down:
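Endothelial primary cells (human umbilical vein) are dosed with test chemical in the 3C system. MIG levels are measured by ELISA at 24 h and fitted in both directions relative to DMSO.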

Test [8] concerns the target human Vitamin D Receptor (VDR), VDR (gene 7421) (UniProt P11473). Kind of test: ATG_VDR_TRANS: Attagene TRANS-FACTORIAL HepG2 Assay for human Vitamin D Receptor (VDR) (AID 2283022; active = hit-call score of the fitted dose curve at least 0.9, where 1 is the maximum). The method, boiled down:
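HepG2 cells were transiently transfected with multiple GAL4-UAS reporter units, so signal reflects exogenous chimeric receptor-Gal4 activity. After 24 h compound exposure, reporter mRNA was measured by RT-PCR, fluorescent labelling and capillary electrophoresis, fitted for gain of signal versus DMSO.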

Test [9] can be described thus: BSK_3C_SRB: Viability Assessment in the BioMAP Diversity Plus: 3C Assay (AID 2283023).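 Also: fitted both ways against DMSO so a hit may be signal rise or drop.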 Particulars: primary human endothelial cells (HUVEC). The method, boiled down: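 Primary human umbilical vein endothelial cells in the 3C system were read 24 h after compound dosing. Total protein was stained with 0.1% sulforhodamine B after 10% TCA fixation and read at 560 nm, with bidirectional fitting against DMSO as baseline.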

Read-out in test [10]: Matrix Metallopeptidase 1 (MMP1), MMP1 (gene 4312)
Kind of test: BSK_BE3C_MMP1: BioMAP Diversity Plus: BE3C Assay for Matrix Metallopeptidase 1 (MMP1) Biomarker Activity (AID 2283024). Particulars: primary human bronchial epithelial cells; actives raise or lower the signal. The method, boiled down: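 MMP1 signal, measured by ELISA after a 24 h chemical exposure of human primary bronchial epithelial cells, is analysed with bidirectional fitting using DMSO as negative control.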

The nature of test [11]: BSK_3C_Vis: BioMAP Diversity Plus: 3C Assay for Morphology Visualization (AID 2283025).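 Also: fitted both ways so gain or loss versus DMSO counts.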 Particulars: primary human endothelial cells (HUVEC). The method, boiled down: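 Morphology read by light microscopy serves as a background control for the multiplexed 3C assay in human umbilical vein endothelial cells, taken 24 h after dosing, with DMSO as the negative control and bidirectional curve fitting.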

Read-out in test [12]: Pselectin, SELP (gene 6403)
Kind of test: BSK_4H_Pselectin: BioMAP Diversity Plus: 4H Assay for Pselectin Biomarker Activity (AID 2283026). Particulars: primary human endothelial cells (HUVEC); actives raise or lower the signal. The gist of the method:
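Endothelial primary cells (human umbilical vein) are dosed, incubated 24 h, and assayed for surface P-selectin by ELISA; responses in either direction are fitted relative to the DMSO negative control.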

Test [13] in a line: BSK_4H_SRB: Viability Assessment in the BioMAP Diversity Plus: 4H Assay (AID 2283027).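 Also: cells exposed to compound for 24 h before staining.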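 As to AC50: curves fitted both ways versus DMSO so AC50 may be loss or gain.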 As to conditions: primary human endothelial cells (HUVEC). The gist of the method:
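Cytotoxicity readout: sulforhodamine B (0.1%) staining of total protein after 10% TCA fixation, measured at 560 nm in human umbilical vein endothelium at 24 h. DMSO set the baseline; fitting was bidirectional.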

A short description of test [14]: BSK_BE3C_SRB: Viability Assessment in the BioMAP Diversity Plus: BE3C Assay (AID 2283028).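 As to AC50: fitted both ways so AC50 may mark signal gain or loss versus DMSO.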 Particulars: primary human bronchial epithelial cells. The gist of the method:
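Human primary bronchial epithelial cells were exposed to test chemicals for 24 h. Total protein in parallel cultures was then measured by staining with 0.1% sulforhodamine B after 10% TCA fixation, with absorbance read at 560 nm. Activity was fitted bidirectionally against DMSO.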

Read-out in test [15]: Thrombomodulin, THBD (gene 7056)
Kind of test: BSK_3C_Thrombomodulin: BioMAP Diversity Plus: 3C Assay for Thrombomodulin Biomarker Activity (AID 2283029). Particulars: primary human endothelial cells (HUVEC); actives raise or lower the signal. The gist of the method: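 Endothelial cells from umbilical vein are dosed with test chemical and incubated 24 h. Thrombomodulin is then quantified by ELISA, with DMSO serving as negative control and activity baseline.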

Read-out in test [16]: Vascular endothelial growth factor receptor 2 (Homo sapiens) (UniProt P35968)
The experiment in a line: BSK_4H_VEGFRII: BioMAP Diversity Plus: 4H Assay for Vascular endothelial growth factor receptor 2 (VEGFR2) Biomarker Activity (AID 2283031). Particulars: primary human endothelial cells (HUVEC); actives raise or lower the signal. The gist of the method:
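Primary human umbilical vein endothelial cells in the BioMAP 4H system were dosed with test chemical, and 24 h later VEGFRII was measured by ELISA. Activity was fitted bidirectionally against DMSO as negative control and baseline.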

For test [17], the target named is human Thyroid Receptor alpha (THRa1), THRA (gene 7067) (UniProt P10827). Kind of test: ATG_THRa1_TRANS: Attagene TRANS-FACTORIAL HepG2 Assay for human Thyroid Receptor alpha (THRa1) (AID 2283014; active = hit-call score of the fitted dose curve at least 0.9, where 1 is the maximum). The method, boiled down: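 HepG2 cells transiently transfected with multiplexed GAL4-UAS reporter units for exogenous chimeric THRa1-Gal4; reporter mRNA measured 24 h after dosing by RT-PCR, 6-FAM labelling, HpaI digestion and capillary electrophoresis. Gain-of-signal fitted versus DMSO baseline.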

Read-out in test [18]: Urokinase-type plasminogen activator receptor (uPAR), PLAUR (gene 5329)
The experiment in a line: BSK_4H_uPAR: BioMAP Diversity Plus: 4H Assay for Urokinase-type plasminogen activator receptor (uPAR) Biomarker Activity (AID 2283030). Particulars: primary human endothelial cells (HUVEC); actives raise or lower the signal. The method, boiled down:
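Primary human umbilical vein endothelial cells were exposed to chemical for 24 h before cell-surface uPAR was quantified by ELISA. Activity was fitted bidirectionally against the DMSO negative control baseline.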

Test [19] has as its target Retinoic acid receptor RXR-alpha (Homo sapiens) (UniProt P19793). Kind of test: ATG_RXRa_TRANS: Attagene TRANS-FACTORIAL HepG2 Assay for human Retinoid X Receptor alpha (RXRa) (AID 2283012; active = hit-call score of the fitted dose curve at least 0.9, where 1 is the maximum). The gist of the method: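 Measures exogenous chimeric NR-GAL4 activity in transfected HepG2 liver cells after 24 h of dosing. Induced reporter mRNA was detected by RT-PCR with capillary electrophoresis, and gain of signal was analysed against DMSO.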

Read-out in test [20]: Interleukin-8 (IL8), CXCL8 (gene 3576)
Kind of test: BSK_3C_IL8: BioMAP Diversity Plus: 3C Assay for Interleukin-8 (IL8) Biomarker Activity (AID 2283020). As to conditions: primary human endothelial cells (HUVEC); actives raise or lower the signal. The gist of the method:
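Endothelial primary cells of human umbilical vein origin are dosed with chemical; after 24 h the IL-8 biomarker is measured by ELISA, and concentration–response is fitted in both directions versus DMSO.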

Results filed as inconclusive are left out. Activity calls are given as the source filed them. The calls were made as follows, unless noted: active = hit-call score of the fitted dose curve at least 0.9, where 1 is the maximum; inactive = score below 0.9.

Chain of human Vitamin D Receptor (VDR), VDR (gene 7421) (P11473 whole entry, looked up, the tested form may be a part): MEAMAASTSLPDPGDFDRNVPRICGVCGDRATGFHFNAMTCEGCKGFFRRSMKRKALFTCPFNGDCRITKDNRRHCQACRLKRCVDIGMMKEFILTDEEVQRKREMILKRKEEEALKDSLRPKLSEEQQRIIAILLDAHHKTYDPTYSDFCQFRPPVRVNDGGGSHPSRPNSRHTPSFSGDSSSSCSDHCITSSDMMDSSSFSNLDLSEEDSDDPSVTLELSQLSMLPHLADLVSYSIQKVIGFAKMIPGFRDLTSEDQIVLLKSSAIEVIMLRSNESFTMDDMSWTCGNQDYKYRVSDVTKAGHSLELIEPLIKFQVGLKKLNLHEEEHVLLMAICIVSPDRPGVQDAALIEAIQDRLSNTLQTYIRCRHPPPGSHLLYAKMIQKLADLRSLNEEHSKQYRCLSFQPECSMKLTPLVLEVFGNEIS
Chain of Retinoic acid receptor RXR-alpha (Homo sapiens) (P19793 whole entry, looked up, the tested form may be a part): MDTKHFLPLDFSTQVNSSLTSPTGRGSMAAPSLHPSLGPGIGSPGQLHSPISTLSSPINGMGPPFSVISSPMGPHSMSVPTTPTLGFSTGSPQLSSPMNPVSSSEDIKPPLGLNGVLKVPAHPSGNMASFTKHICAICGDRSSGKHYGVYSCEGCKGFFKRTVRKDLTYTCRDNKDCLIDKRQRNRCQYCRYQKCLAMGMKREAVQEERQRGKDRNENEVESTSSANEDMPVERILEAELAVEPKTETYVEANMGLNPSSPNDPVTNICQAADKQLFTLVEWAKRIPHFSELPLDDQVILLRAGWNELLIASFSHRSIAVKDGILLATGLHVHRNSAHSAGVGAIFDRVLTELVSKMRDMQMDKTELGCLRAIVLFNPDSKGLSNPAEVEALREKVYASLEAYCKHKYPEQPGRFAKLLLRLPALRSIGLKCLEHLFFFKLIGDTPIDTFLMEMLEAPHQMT
Chain of E-selectin (Homo sapiens) (P16581 whole entry, looked up): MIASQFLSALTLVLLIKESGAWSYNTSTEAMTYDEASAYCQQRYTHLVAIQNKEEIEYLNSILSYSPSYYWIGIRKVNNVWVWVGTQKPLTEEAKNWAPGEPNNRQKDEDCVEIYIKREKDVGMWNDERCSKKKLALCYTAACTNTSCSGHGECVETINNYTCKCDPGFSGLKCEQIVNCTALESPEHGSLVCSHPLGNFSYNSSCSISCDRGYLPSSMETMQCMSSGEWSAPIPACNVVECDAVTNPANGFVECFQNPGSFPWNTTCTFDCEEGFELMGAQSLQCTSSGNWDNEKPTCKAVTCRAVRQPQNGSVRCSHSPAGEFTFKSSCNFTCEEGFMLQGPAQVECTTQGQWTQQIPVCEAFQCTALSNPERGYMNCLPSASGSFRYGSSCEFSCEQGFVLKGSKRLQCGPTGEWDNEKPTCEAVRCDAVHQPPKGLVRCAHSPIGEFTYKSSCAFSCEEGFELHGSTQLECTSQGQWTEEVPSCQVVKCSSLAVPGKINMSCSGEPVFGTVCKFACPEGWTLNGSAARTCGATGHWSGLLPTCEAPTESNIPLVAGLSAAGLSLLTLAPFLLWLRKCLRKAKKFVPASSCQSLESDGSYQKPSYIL
Chain of human Thyroid Receptor alpha (THRa1), THRA (gene 7067) (P10827 whole entry, looked up, the tested form may be a part): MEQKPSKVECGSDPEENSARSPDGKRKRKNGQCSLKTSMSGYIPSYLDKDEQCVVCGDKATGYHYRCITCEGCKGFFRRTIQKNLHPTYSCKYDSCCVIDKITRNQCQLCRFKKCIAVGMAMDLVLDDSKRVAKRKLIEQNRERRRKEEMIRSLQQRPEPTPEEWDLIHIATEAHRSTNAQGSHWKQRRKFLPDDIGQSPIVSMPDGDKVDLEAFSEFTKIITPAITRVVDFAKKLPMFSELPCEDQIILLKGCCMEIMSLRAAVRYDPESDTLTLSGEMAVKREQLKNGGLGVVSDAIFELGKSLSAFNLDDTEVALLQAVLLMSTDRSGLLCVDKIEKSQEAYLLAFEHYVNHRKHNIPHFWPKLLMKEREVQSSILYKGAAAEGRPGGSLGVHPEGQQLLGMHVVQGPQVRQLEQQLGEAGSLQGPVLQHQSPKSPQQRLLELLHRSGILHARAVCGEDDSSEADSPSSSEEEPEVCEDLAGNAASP
Chain of human Retinoid X Receptor beta (RXRb), RXRB (gene 6257) (P28702 whole entry, looked up, the tested form may be a part): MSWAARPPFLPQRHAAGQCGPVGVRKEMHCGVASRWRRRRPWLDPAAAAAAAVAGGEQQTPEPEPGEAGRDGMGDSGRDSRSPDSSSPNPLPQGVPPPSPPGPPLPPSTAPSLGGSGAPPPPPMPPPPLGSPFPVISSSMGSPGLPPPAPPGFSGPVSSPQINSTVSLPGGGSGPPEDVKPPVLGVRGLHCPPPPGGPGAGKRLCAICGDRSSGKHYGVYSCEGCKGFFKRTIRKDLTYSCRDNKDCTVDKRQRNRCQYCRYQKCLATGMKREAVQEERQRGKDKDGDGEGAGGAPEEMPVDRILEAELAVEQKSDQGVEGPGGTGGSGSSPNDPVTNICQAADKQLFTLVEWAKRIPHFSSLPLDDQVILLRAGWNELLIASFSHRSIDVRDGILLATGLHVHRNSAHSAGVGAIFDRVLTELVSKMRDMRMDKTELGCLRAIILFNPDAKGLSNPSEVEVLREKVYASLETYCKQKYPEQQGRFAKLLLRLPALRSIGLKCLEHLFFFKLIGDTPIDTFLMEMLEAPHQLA

`C=CCOC(Cn1ccnc1)c1ccc(Cl)cc1Cl` (centres undefined): the compound was called inactive in test [1], in [2], in test [3], in test [4], in test [7] and in test [8]. The outcome in test [9], in test [10], in [12], in test [13], in test [14] and in test [15] was inactive. For the same compound, the result in test [16] was inactive. Also, the AC50 is 27700 nM (active) in test [5], 13600 nM (active) in test [6] and 9800 nM (active) in test [11].
Consider `O=C(Nc1ccc([N+](=O)[O-])cc1Cl)c1cc(Cl)ccc1O`, for which the call in [17], in [2], in test [4], in [7], in test [10] and in [16] was inactive. For the same compound, the AC50 in [3] is 148 nM (active); in [6], 169 nM (active); in test [9], 589 nM (active); in [12], 302 nM (active); in [13] it was 516 nM (active); in test [14] it was 340 nM (active). Besides, the AC50 in test [15] and in test [18] was 148 nM (active) in each case.
In the case of `COC(=O)c1cccc(C)c1S(=O)(=O)NC(=O)Nc1nc(OCC(F)(F)F)nc(N(C)C)n1`, the call in test [19], in [17], in [2], in [3], in test [4] and in [5] was inactive. The result in [6], in test [7], in test [9], in test [10], in test [11] and in test [12] was inactive. For the same compound, the result in [13], in test [14], in [15], in test [18] and in test [16] was inactive.
For `O=C(O)C1(C(=O)Nc2ccc(Cl)cc2Cl)CC1`, the result in test [19], in test [2], in [3], in [4], in test [5] and in test [7] was inactive. For the same compound, the call in test [8], in [9], in test [10], in test [11], in [12] and in test [13] was inactive. Further, the outcome in [14], in test [15], in [18] and in [16] was inactive. In addition, the concentration at half-maximal activity (AC50) in [6] is 4680 nM (active).
As to `C#CCOC(=O)[C@@H](C)Oc1ccc(Oc2ncc(Cl)cc2F)cc1`, the compound was classed as inactive in [19], in test [2], in test [3], in [4], in test [5] and in test [6]. Moreover, the outcome in [20], in [7], in [8], in [9], in test [10] and in test [11] was inactive. Further, the result in test [12], in [13], in test [14], in test [15], in test [18] and in test [16] was inactive.
On to `COC(=O)c1ccccc1S(=O)(=O)NC(=O)Nc1nc(OC(F)F)cc(OC(F)F)n1`, for which the outcome in test [2], in test [3], in test [4], in test [5], in [6] and in test [7] was inactive. Besides, the outcome in test [8], in test [9], in test [10], in test [11], in test [12] and in test [13] was inactive. Further, the result in [14], in test [15], in [18] and in test [16] was inactive.
As to `OB(O)O`, the result in [19], in test [2], in test [3], in test [4], in test [5] and in test [6] was inactive. Further, the outcome in [20], in test [7], in test [8], in [9], in test [10] and in test [11] was inactive. The outcome in test [12], in [13], in [14], in test [15], in test [18] and in test [16] was inactive.
Take `CCOC(=O)[C@H](C)Oc1ccc(Oc2nc3ccc(Cl)cc3o2)cc1`: the outcome in test [19], in [1], in test [2], in test [3], in [4] and in test [5] was inactive. The result in test [7], in test [8], in test [9], in test [10], in test [11] and in test [12] was inactive. The result in test [13], in test [14], in test [15], in test [18] and in test [16] was inactive. Moreover, the AC50 in test [6] was 7250 nM (active).

Broadly, the AC50 is the concentration giving half of the maximal activity seen.

(Values after PubChem BioAssay (EPA / NIEHS).)
